RecA intein inh: inhibitors of M. tuberculosis RecA intein splicing. P9WHJ3. cell-free RecA intein splicing, fluorescence. inhibition, % (concentration not given with the values). 290,000 tested, 0.75% active. AID 2221; in the data active means inhibition above about 30%
FBA Mtb inh: inhibits M. tuberculosis FBA enzyme. purified M. tuberculosis FBA, fluorescence read-out. inhibition, % at 1 µM. 360,000 tested, 2.3% active
Target sequence (P9WQA3 whole entry, looked up): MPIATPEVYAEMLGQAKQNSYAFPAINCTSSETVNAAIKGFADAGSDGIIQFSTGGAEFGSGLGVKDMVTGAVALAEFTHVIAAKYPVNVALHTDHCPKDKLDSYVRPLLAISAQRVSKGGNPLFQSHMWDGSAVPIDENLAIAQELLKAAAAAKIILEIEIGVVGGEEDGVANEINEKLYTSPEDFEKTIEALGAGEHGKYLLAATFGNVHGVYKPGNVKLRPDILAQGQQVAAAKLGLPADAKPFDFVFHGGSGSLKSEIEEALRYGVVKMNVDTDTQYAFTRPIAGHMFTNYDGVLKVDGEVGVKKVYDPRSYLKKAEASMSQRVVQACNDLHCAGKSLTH
PrPC surface inh: inhibitors of human cell surface prion protein PrPC; P04156; TR-FRET read-out; inhibition, % at 13.8 µM; 370,000 tested, 0.43% active; in the data active means inhibition above about 24%
GDH-TPI counter-1: GDH-TPI coupled enzyme inhibition counter-screen. inhibition, % at 4.8 µM. 360,000 tested, 1.2% active. AID 588335. GDH-TPI coupled enzyme counterscreen, NADH absorbance; in the data active means inhibition above about 30%
BJeLR viability: BJeLR cell viability loss. inhibition, % (concentration not given with the values). BJeLR (HRASV12) viability, CellTiter-Glo ATP luminescence, 48 h. 300,000 tested, 0.17% active; in the data active means inhibition above about 50%
Mtb FBA confirm: confirmation of M. tuberculosis fructose-bisphosphate aldolase inhibitors. shares compounds with FBA Mtb inh. purified M. tuberculosis FBA, fluorescence read-out. inhibition, % at 1 µM. 5,600 tested, 78% active. AID 651616
GDH-TPI counter-2: inhibits GDH-TPI coupling enzymes, flagging Mtb FBA hits. 5,600 tested, 81% active. GDH-TPI coupled enzyme counterscreen, fluorescence. inhibition, % at 1 µM. shares compounds with FBA Mtb inh; in the data active means inhibition above about 10%
Numbers stand for hits. An excerpt weighted towards active compounds, which were near 4.2% of everything screened. Unless noted, no stated cut-off is given here; in the data, active means inhibition above about 27%; inactive means the rest.

`N=c1c(C(=O)NCCc2ccccc2)cc2c(=O)n3ccccc3nc2n1Cc1ccco1` gave RecA intein inh inactive, FBA Mtb inh 30, PrPC surface inh inactive, GDH-TPI counter-1 inactive, BJeLR viability inactive, Mtb FBA confirm active and GDH-TPI counter-2 163.
Screening O=C(NCCc1cn2cccnc2n1)C1CCC(=O)N(Cc2ccccc2F)C1 (stereo unspecified) returned FBA Mtb inh 94.5, PrPC surface inh inactive, GDH-TPI counter-1 inactive, Mtb FBA confirm 60.0 and GDH-TPI counter-2 39.0.
`COc1ccc(/C=N/NC(=O)c2c(C)nc3ccc(Cl)cn23)cc1OC` gave RecA intein inh inactive, FBA Mtb inh inactive, PrPC surface inh inactive, GDH-TPI counter-1 inactive and BJeLR viability inactive.
`COc1cccc(N2CCN(C(=O)CSc3nc4ncccc4[nH]3)CC2)c1` gave PrPC surface inh inactive.
For CCN(CC)C(=O)c1cc2c(=O)n3cccc(C)c3nc2n1C the results were RecA intein inh inactive, FBA Mtb inh 57, PrPC surface inh inactive, GDH-TPI counter-1 inactive, BJeLR viability inactive, Mtb FBA confirm 122 and GDH-TPI counter-2 107.
Screening CC(=O)c1ccc(NC(=S)Nc2cccc3ccccc23)cc1 returned RecA intein inh inactive, FBA Mtb inh 53, PrPC surface inh inactive, GDH-TPI counter-1 inactive, BJeLR viability inactive, Mtb FBA confirm 76 and GDH-TPI counter-2 60.
Screening COc1ccc(Cn2ccc3ccc(-c4ccc5ccn(Cc6ccc(F)cc6)c5c4)cc32)cc1 returned PrPC surface inh inactive.
COC(=O)[C@]12C[C@H](CC(=O)NCc3cccc4ccccc34)C(=O)N(Cc3ccco3)C1=C[C@H](C1CCCC1)O[C@@H]2C was read as PrPC surface inh inactive.
For COc1ccc(C2C(C#N)=C(SC)NC3=C2C(=O)CC(C)(C)C3)cc1 (stereo unspecified) the results were RecA intein inh inactive, FBA Mtb inh inactive, PrPC surface inh inactive, GDH-TPI counter-1 inactive and BJeLR viability inactive.
Screening OC[C@@H]1[C@@H](c2ccccc2)C(c2cccc(Cl)c2)=NN1c1ccccc1 returned FBA Mtb inh 50, PrPC surface inh inactive, GDH-TPI counter-1 inactive, Mtb FBA confirm 122 and GDH-TPI counter-2 134.
`O=C(Cc1cc(=O)[nH][nH]1)N/N=C/c1ccccc1C(F)(F)F` gave PrPC surface inh inactive.
Screening O=C(c1nc2nc(-c3ccc(Cl)cc3)cc(C(F)(F)F)n2n1)N1CCOCC1 returned RecA intein inh inactive, FBA Mtb inh 33, PrPC surface inh inactive, GDH-TPI counter-1 inactive, BJeLR viability inactive, Mtb FBA confirm 121 and GDH-TPI counter-2 94.
`COc1ccc(OC)c(S(=O)(=O)N2CCC(C(=O)N3CCN(C4CCCCC4)CC3)CC2)c1` gave PrPC surface inh inactive.
For O=C(c1ccco1)N1N=C(c2cccs2)CC1c1ccc(F)cc1 (stereo unspecified) the results were RecA intein inh inactive, FBA Mtb inh inactive, PrPC surface inh inactive, GDH-TPI counter-1 inactive and BJeLR viability inactive.
Screening CC(=O)Nc1ccc2c(c1)[nH]c(=O)c1ccccc12 returned FBA Mtb inh 49.8, PrPC surface inh inactive, GDH-TPI counter-1 inactive, Mtb FBA confirm 64.3 and GDH-TPI counter-2 44.8.
CC(C)OCCCn1c(=N)c(C(N)=S)cc2c(=O)n3ccccc3nc21 was read as RecA intein inh inactive, FBA Mtb inh 71, PrPC surface inh inactive, GDH-TPI counter-1 inactive, BJeLR viability inactive, Mtb FBA confirm 92 and GDH-TPI counter-2 81.
`C[C@@H]1CN([C@@H](C)COC(=O)C(C)(C)C)C(=O)c2cc(NC(=O)Nc3ccccc3)ccc2O[C@@H](C)CCCCO[C@H]1CN(C)S(=O)(=O)c1ccc(F)cc1` gave PrPC surface inh inactive.
For CN(C)Cc1c(O)ccc2c(=O)c(-c3ccc(Cl)cc3)coc12 the results were FBA Mtb inh 46, PrPC surface inh inactive, GDH-TPI counter-1 inactive, BJeLR viability inactive, Mtb FBA confirm 43 and GDH-TPI counter-2 30.
For Cc1ccc2[nH]c3c(c2c1)CCNC3=O the results were RecA intein inh inactive, FBA Mtb inh 75, PrPC surface inh inactive, GDH-TPI counter-1 inactive, BJeLR viability inactive, Mtb FBA confirm 113 and GDH-TPI counter-2 93.
COC(=O)c1sc2nc(N)c(C#N)cc2c1N was read as RecA intein inh inactive, FBA Mtb inh inactive, PrPC surface inh inactive, GDH-TPI counter-1 inactive and BJeLR viability inactive.
For CN(C)CCNC(=O)c1cc2sc3ccccc3c2s1 the results were RecA intein inh inactive, FBA Mtb inh inactive, PrPC surface inh inactive, GDH-TPI counter-1 inactive and BJeLR viability inactive.
`CCOC(CCNC(=O)c1cc2c(=O)[nH]c3ccccc3c2s1)OCC` gave RecA intein inh inactive, FBA Mtb inh inactive, PrPC surface inh inactive, GDH-TPI counter-1 inactive and BJeLR viability inactive.
Screening O=C(Nc1ccc(Cc2ccncc2)cc1)c1cccc([N+](=O)[O-])c1 returned RecA intein inh inactive, FBA Mtb inh inactive, PrPC surface inh inactive, GDH-TPI counter-1 inactive and BJeLR viability inactive.
COCCCNc1ccn2nc(-c3ccc(Cl)cc3)cc2n1 was read as FBA Mtb inh 34, PrPC surface inh inactive, GDH-TPI counter-1 inactive, Mtb FBA confirm 87 and GDH-TPI counter-2 76.
Screening CCOc1ccccc1-c1cncc(NC)n1 returned FBA Mtb inh 74, PrPC surface inh inactive, GDH-TPI counter-1 inactive, Mtb FBA confirm 66 and GDH-TPI counter-2 47.
Screening C[N+]1(C)[C@H]2CC[C@H]1CC(OC(=O)C(O)c1ccccc1)C2 (stereo partly specified) returned PrPC surface inh inactive.
For CCOC(=O)c1cc(-c2cc3ccccc3o2)nc2c1c(=O)[nH]c(=O)n2CCOC the results were RecA intein inh inactive, FBA Mtb inh 45.8, PrPC surface inh inactive, GDH-TPI counter-1 inactive, BJeLR viability inactive, Mtb FBA confirm inactive and GDH-TPI counter-2 inactive.
For CCN(CC)CCNc1nc(SC)nc2sc3c(c12)CCN(C)C3 the results were RecA intein inh inactive, FBA Mtb inh 41, PrPC surface inh inactive, GDH-TPI counter-1 inactive, BJeLR viability inactive, Mtb FBA confirm 97 and GDH-TPI counter-2 75.
For COc1ccc(-c2ccc(SCC(=O)NC3CCCCC3)nn2)cc1 the results were RecA intein inh inactive, FBA Mtb inh inactive, PrPC surface inh inactive, GDH-TPI counter-1 inactive and BJeLR viability inactive.
Nc1cccc2cc(S(=O)(=O)O)ccc12 was read as FBA Mtb inh 39, PrPC surface inh inactive, GDH-TPI counter-1 inactive, Mtb FBA confirm inactive and GDH-TPI counter-2 inactive.
